In ChEMBL document CHEMBL4513146, “CO-ADD screening of Karazin Kharkiv National University (Ukraine) compounds”:
Measured potencies and affinities stand elsewhere.

Legend:
[1] = test system: Staphylococcus aureus; conditions: Concentration 32 ug.mL-1;; ASSAY_TEST Inhibition of Bacterial Growth; detection method Absorption (OD600); MEDIA CAMHB; plate type 384well; NBS; CORNING #3640; time 18 hr
[2] = test system: Escherichia coli; conditions: Concentration 32 ug.mL-1;; ASSAY_TEST Inhibition of Bacterial Growth; detection method Absorption (OD600); MEDIA CAMHB; plate type 384well; NBS; CORNING #3640; time 18 hr

Compound: CC(C)c1nnc2c(=O)n(CC(=O)Nc3cc(Cl)ccc3Cl)c3ccccc3n12
- Inhibition [1]: 3.75%
- Inhibition [2]: 5.3%

Compound: CCc1nnc2c(=O)n(CC(=O)Nc3ccc(Br)cc3F)c3ccccc3n12
- Inhibition [1]: -3.08%
- Inhibition [2]: 3.54%

Compound: O=C(Cn1nc2c(N3CCOCC3)nccn2c1=O)N1CCN(c2ccccc2F)CC1
- Inhibition [1]: 14.68%
- Inhibition [2]: 2.59%

Compound: Cc1cc(C)cc(NC(=O)Cn2nc3c(N4CCCC4)nccn3c2=O)c1
- Inhibition [1]: 12.35%
- Inhibition [2]: -0.75%

Compound: Cc1ccc(-c2cc3c4nn(CC(=O)Nc5c(C)cccc5C)c(=O)n4ccn3n2)cc1
- Inhibition [1]: 9.95%
- Inhibition [2]: 0.29%

Compound: CC1CCN(C(=O)Cn2nc3n(Cc4ccco4)c(=O)c4sccc4n3c2=O)CC1
- Inhibition [1]: 1.87%
- Inhibition [2]: -2.27%

Compound: Cc1ccc(CN(c2ccc(C(C)C)cc2)S(=O)(=O)c2cccn3cnnc23)cc1
- Inhibition [1]: 21.94%
- Inhibition [2]: 4.59%

Compound: COc1ccc(N2CCN(C(=O)Cn3nc4ccc(-c5ccc(Cl)cc5)nn4c3=O)CC2)cc1
- Inhibition [1]: 9.33%
- Inhibition [2]: -1.38%

Compound: Cc1[nH]c2ccccc2c1C(=O)CSc1nnc2c(=O)n(-c3ccccc3)ccn12
- Inhibition [1]: 16.56%
- Inhibition [2]: -0.61%

Compound: CCC(C)NC(=O)Cn1nc2n(Cc3ccco3)c(=O)c3sccc3n2c1=O (configuration not stated)
- Inhibition [1]: 7.96%
- Inhibition [2]: 2.21%

Compound: Cc1ccc(-c2cc3c4nn(CC(=O)NCc5ccccc5Cl)c(=O)n4ccn3n2)cc1C
- Inhibition [1]: 0.72%
- Inhibition [2]: 0.46%

Compound: CCc1ccc(NC(=O)CSc2nnc3ccc(C(=O)Nc4cccc(F)c4)cn23)cc1
- Inhibition [1]: 9.49%
- Inhibition [2]: -4.13%

Compound: Cc1cc(C)cc(NC(=O)Cn2nc3ccc(SCc4ccc(Cl)cc4)nn3c2=O)c1
- Inhibition [1]: -7.67%
- Inhibition [2]: -11.38%

Compound: O=S(=O)(c1cccn2cnnc12)N(Cc1cccc(Cl)c1)c1ccc(F)cc1
- Inhibition [1]: -11.31%
- Inhibition [2]: -14.45%

Compound: O=C(Cn1nc2ccc(SCc3ccc(Cl)cc3)nn2c1=O)Nc1ccccc1
- Inhibition [1]: 5.05%
- Inhibition [2]: -4.3%

Compound: CC(C)CCn1c(=O)c2sccc2n2c(=O)n(CCOc3ccccc3)nc12
- Inhibition [1]: 0.45%
- Inhibition [2]: -7.84%

Compound: Cc1cc(C)cc(N(Cc2ccc(Cl)cc2)S(=O)(=O)c2cccn3c(C)nnc23)c1
- Inhibition [1]: 9.89%
- Inhibition [2]: -11.68%

Compound: CCc1ccc(N(Cc2ccccc2C)S(=O)(=O)c2cccn3c(C)nnc23)cc1
- Inhibition [1]: 9.52%
- Inhibition [2]: -5.19%

Compound: Cc1nnc2c(S(=O)(=O)N(Cc3ccc(F)cc3)c3ccc(Cl)cc3)cccn12
- Inhibition [1]: 5.21%
- Inhibition [2]: -5.38%

Compound: COc1ccc(C)cc1NC(=O)Cn1nc2cc(C)nc(Nc3ccc(F)cc3)n2c1=O
- Inhibition [1]: -14.69%
- Inhibition [2]: 2.14%

Compound: CCc1ccccc1NC(=O)Cn1nc2c(Sc3ccc(C)cc3C)nccn2c1=O
- Inhibition [1]: 1.94%
- Inhibition [2]: -4.21%

Compound: COc1ccccc1NC(=O)Cn1nc2c(SCc3ccc(Cl)cc3)nccn2c1=O
- Inhibition [1]: 2.82%
- Inhibition [2]: -8%

Compound: Cc1cc(C)cc(Nc2nc(C)cc3nn(CC(=O)NC4CCCCC4)c(=O)n23)c1
- Inhibition [1]: 14.04%
- Inhibition [2]: -1.15%

Compound: COc1ccc(N2CCN(C(=O)Cn3nc4c(Oc5cccc(C)c5C)nccn4c3=O)CC2)cc1
- Inhibition [1]: 7.43%
- Inhibition [2]: -1.11%

Compound: Cc1ccccc1CN(c1ccc(C(C)C)cc1)S(=O)(=O)c1cccn2cnnc12
- Inhibition [1]: 17.72%
- Inhibition [2]: 2.74%

Compound: CCCc1nnc2c(=O)n(CC(=O)Nc3ccc(C#N)cc3)c3ccccc3n12
- Inhibition [1]: 8.01%
- Inhibition [2]: -1.86%

Compound: CCCCn1c(=O)c2sccc2n2c(=O)n(CC(=O)N(C)c3ccccc3)nc12
- Inhibition [1]: -8.63%
- Inhibition [2]: -12.98%

Compound: CSc1ccc(-c2noc(Cn3nc4ccc(-c5ccccc5)nn4c3=O)n2)cc1
- Inhibition [1]: 3.45%
- Inhibition [2]: 0.55%

Compound: CCc1nnc2c(S(=O)(=O)N(Cc3ccc(C)cc3)c3ccc(C(C)C)cc3)cccn12
- Inhibition [1]: 16.04%
- Inhibition [2]: -0.02%

Compound: Cc1cccc(C)c1NC(=O)Cn1nc2c(SC3CCCCC3)nccn2c1=O
- Inhibition [1]: 9.56%
- Inhibition [2]: -6.16%

Compound: O=C(CSc1nnc2c(=O)n(-c3ccc(F)c(F)c3)ccn12)c1ccccc1Cl
- Inhibition [1]: 3.6%
- Inhibition [2]: -5.26%

Compound: COc1ccc(C(=O)CSc2nnc3c(=O)n(-c4ccc(F)cc4)ccn23)cc1
- Inhibition [1]: 13.68%
- Inhibition [2]: -0.44%

Compound: CCOc1cccc(CNC(=O)CCc2nnc3ccc(-c4ccc(C)cc4)nn23)c1
- Inhibition [1]: -1.51%
- Inhibition [2]: -5.83%

Compound: O=C(Cn1nc2ccc(Sc3cccc(F)c3)nn2c1=O)Nc1ccc(Cl)cc1
- Inhibition [1]: 7.1%
- Inhibition [2]: -8.49%

Compound: CSc1cccc(NC(=O)Cn2nc3c(Oc4cc(C)cc(C)c4)nccn3c2=O)c1
- Inhibition [1]: 3.38%
- Inhibition [2]: -5.29%

Compound: COc1ccc(-c2cc3c4nn(CC(=O)Nc5ccc(OC)c(OC)c5)c(=O)n4ccn3n2)cc1
- Inhibition [1]: 2.65%
- Inhibition [2]: 2.66%

Compound: Cc1ccc(-c2cc3c4nn(CC(=O)Nc5ccc(F)cc5)c(=O)n4ccn3n2)cc1C
- Inhibition [1]: -6.62%
- Inhibition [2]: -8.95%

Compound: Cc1cc(C)cc(Nc2nc(C)cc3nn(CC(=O)Nc4ccc(Cl)cc4)c(=O)n23)c1
- Inhibition [1]: -9.56%
- Inhibition [2]: 0.58%

Compound: COc1ccccc1NC(=O)Cn1nc2c3c4c(sc3ncn2c1=O)CCCC4
- Inhibition [1]: 0.74%
- Inhibition [2]: -4.22%

Compound: COc1ccc(CN(c2ccc(F)cc2)S(=O)(=O)c2ccc3nnc(C)n3c2)cc1F
- Inhibition [1]: -10.32%
- Inhibition [2]: -13.96%

Compound: COc1ccc(CN(c2cc(C)cc(C)c2)S(=O)(=O)c2cccn3cnnc23)cc1F
- Inhibition [1]: -10.31%
- Inhibition [2]: -13.2%

Compound: Cc1ccccc1CSc1nnc2c(=O)n(-c3ccc(F)cc3)ccn12
- Inhibition [1]: 16.33%
- Inhibition [2]: -5.51%

Compound: COc1ccccc1-n1ccn2c(SCc3cccc(Cl)c3)nnc2c1=O
- Inhibition [1]: -2.16%
- Inhibition [2]: -0.92%

Compound: CC(C)c1nnc2c(SCC(=O)Nc3cccc(Br)c3)nc3ccccc3n12
- Inhibition [1]: 4.41%
- Inhibition [2]: -8.3%

Compound: COc1ccccc1Cn1c(=O)c2sccc2n2c(=O)n(CC(=O)c3ccc(C)cc3C)nc12
- Inhibition [1]: -4.72%
- Inhibition [2]: -4.83%

Compound: COc1ccccc1Cn1c(=O)c2sccc2n2c(=O)n(Cc3c(F)cccc3Cl)nc12
- Inhibition [1]: 3.95%
- Inhibition [2]: 0.18%

Compound: COc1ccc(NC(=O)Cn2nc3c(SCc4ccc(Cl)cc4)nccn3c2=O)cc1
- Inhibition [1]: 4.07%
- Inhibition [2]: -0.18%

Compound: O=c1n(Cc2ccc3c(c2)OCO3)nc2c(S(=O)(=O)N3CCCC3)cccn12
- Inhibition [1]: 0.67%
- Inhibition [2]: -7.1%

Compound: COc1cccc(Oc2nccn3c(=O)n(CC(=O)Nc4cc(C)c(Cl)cc4OC)nc23)c1
- Inhibition [1]: -12.26%
- Inhibition [2]: -0.57%

Compound: Cc1ccccc1N1CCN(c2nccn3c(=O)n(CC(=O)NCc4ccc(Cl)cc4)nc23)CC1
- Inhibition [1]: 13.83%
- Inhibition [2]: -3.79%

Compound: Cc1cc(C)cc(Oc2nc3ccccc3n3c(=O)n(CC(=O)Nc4ccc5c(c4)OCO5)nc23)c1
- Inhibition [1]: 0.02%
- Inhibition [2]: -5.83%

Compound: CCCc1nnc2c(=O)n(CC(=O)Nc3ccc(Cl)c(Cl)c3)c3ccccc3n12
- Inhibition [1]: -1.25%
- Inhibition [2]: 0.68%

Compound: CCCc1nnc2c(=O)n(CC(=O)Nc3cccc(C#N)c3)c3ccccc3n12
- Inhibition [1]: 1.38%
- Inhibition [2]: -7.78%

Compound: O=c1c2sccc2n2c(=O)n(Cc3ccc(Cl)cc3)nc2n1Cc1cccs1
- Inhibition [1]: -8.27%
- Inhibition [2]: -9.25%

Compound: COc1ccc(NC(=O)Cn2nc3ccc(-c4ccc(C)c(C)c4)nn3c2=O)cc1OC
- Inhibition [1]: 11.61%
- Inhibition [2]: -6.17%

Compound: Cc1ccc(NC(=O)Cn2nc3c(Sc4ccccc4)nccn3c2=O)c(Br)c1
- Inhibition [1]: -10.94%
- Inhibition [2]: -14.81%

Compound: CC(=O)c1cccc(NC(=O)Cn2nc3c(N4CCN(c5ccccc5C)CC4)nccn3c2=O)c1
- Inhibition [1]: 17.73%
- Inhibition [2]: 2.22%

Compound: Cc1cc(F)ccc1NC(=O)Cn1nc2c(SCc3ccc(Cl)cc3)nccn2c1=O
- Inhibition [1]: 7.28%
- Inhibition [2]: -4.86%

Compound: Cc1cccc(NC(=O)c2ccc3nnc(SCC(=O)Nc4ccc(Br)cc4)n3c2)c1
- Inhibition [1]: 11.58%
- Inhibition [2]: 0.25%

Compound: Cc1ccc(-c2ccc3nn(CC(=O)Nc4c(C)cccc4C)c(=O)n3n2)cc1C
- Inhibition [1]: -0.95%
- Inhibition [2]: -11.36%

Compound: COc1cc(Cl)c(C)cc1NC(=O)Cn1nc2ccc(SC(C)(C)C)nn2c1=O
- Inhibition [1]: 0.92%
- Inhibition [2]: 3.96%

Compound: COc1ccc(NC(=O)Cn2nc3c4cc(-c5ccc(C)c(C)c5)nn4ccn3c2=O)cc1OC
- Inhibition [1]: 7.31%
- Inhibition [2]: -0.24%

Compound: COc1cc(NC(=O)Cn2nc3c(SC4CCCCC4)nccn3c2=O)cc(OC)c1
- Inhibition [1]: 0.44%
- Inhibition [2]: -4.73%

Compound: O=C(CCc1nnc2c(N3CCCCC3)nc3ccccc3n12)NCc1ccc(F)cc1
- Inhibition [1]: 1.77%
- Inhibition [2]: -4.75%

Compound: CCCCOc1ccc(-c2cc3c4nnc(SCC(=O)Nc5ccc(OC)cc5)n4ccn3n2)cc1
- Inhibition [1]: -5.31%
- Inhibition [2]: -9.08%

Compound: Cc1ccc(-c2ccc3nn(CC(=O)Nc4ccc(Cl)cc4F)c(=O)n3n2)cc1
- Inhibition [1]: 8.27%
- Inhibition [2]: -2.22%

Compound: O=C(Cn1nc2ccc(-c3ccccc3)nn2c1=O)N1CCN(c2ccc(F)cc2)CC1
- Inhibition [1]: 10.02%
- Inhibition [2]: -0.36%

Compound: COC(=O)c1ccc(CN(c2ccc(Cl)cc2)S(=O)(=O)c2ccc3nncn3c2)o1
- Inhibition [1]: 10.93%
- Inhibition [2]: -7.28%

Compound: C=Cc1ccc(CN(c2ccc(F)cc2)S(=O)(=O)c2ccc3nnc(C)n3c2)cc1
- Inhibition [1]: -1.19%
- Inhibition [2]: -7.93%

Compound: Cc1ccc(NC(=O)Cn2c(=O)c3nnc(C(C)C)n3c3ccccc32)cc1C
- Inhibition [1]: 7.95%
- Inhibition [2]: 6.48%

Compound: CC(C)NC(=O)Cn1nc2nc(Nc3ccc(F)cc3)ccn2c1=O
- Inhibition [1]: 8.74%
- Inhibition [2]: -2.64%
